# Reference: PubChem BioAssay AID1851 (National Center for Advancing Translational Sciences (NCATS), 2009)
# Several values for one entry are separate records, joined by “and”; a condition that tells them apart may be missing. Equal entries are not always repeated. The campaign covered roughly 16,000 compounds. About 5,800 (36%) were called active. About 23% were inconclusive and are not listed. The list shows a part of the results. Unmarked numbers belong to inactive results. Calls come from the whole dose curve; as a rule, active = well fitted curve in the direction sought with a large enough effect; inconclusive = small, poorly fitted or top-dose-only effect, or effect the other way; inactive = no such curve, though single readings can be large or run the other way.
# Target: Cytochrome P450 2C19 (Homo sapiens) (UniProt P33261)
# Experiment: Cytochrome panel assay with activity outcomes
# Settings: recombinant CYP, pro-luciferin dealkylation, luminescence, p450-cyp2c19; series mostly up to 57.1 µM
# % is set by controls: 0 for no effect and ±100 for the full control effect.
# Sequence of Cytochrome P450 2C19 (Homo sapiens) (P33261 whole entry, looked up): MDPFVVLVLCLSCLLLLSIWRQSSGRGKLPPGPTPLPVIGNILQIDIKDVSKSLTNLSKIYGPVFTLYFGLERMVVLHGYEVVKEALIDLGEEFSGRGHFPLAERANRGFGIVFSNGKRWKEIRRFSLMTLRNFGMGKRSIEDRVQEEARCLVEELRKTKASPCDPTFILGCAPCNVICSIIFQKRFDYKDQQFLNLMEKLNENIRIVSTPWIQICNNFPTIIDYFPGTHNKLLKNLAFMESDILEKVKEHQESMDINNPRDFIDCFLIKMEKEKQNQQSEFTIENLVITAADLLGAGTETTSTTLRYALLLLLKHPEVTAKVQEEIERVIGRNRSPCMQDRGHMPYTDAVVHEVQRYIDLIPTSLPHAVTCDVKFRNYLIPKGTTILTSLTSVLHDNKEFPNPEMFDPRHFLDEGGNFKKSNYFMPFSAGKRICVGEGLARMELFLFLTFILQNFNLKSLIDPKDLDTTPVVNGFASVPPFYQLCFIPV
SMILES,"activity, negative = inhibition",AC50
CCNS(=O)(=O)c1ccc(NC(=O)c2cc(C(F)(F)F)nn2C)cc1,–,inactive
COCCNc1ccnc(-c2ccccc2C(F)(F)F)n1,–,10 µM (active)
O=C1C=CC(=Nc2cccc3c(N=C4C=CC(=O)O4)cccc23)O1,-74.7% [at 11.4 µM],–
COc1ccc2cc3cc(C(=O)NCc4ccc5c(c4)OCO5)oc3nc2c1,–,10 µM (active)
O=C(Cn1c(=O)n(Cc2ccco2)c(=O)c2c3c(sc21)CCCCC3)c1ccccc1,–,7.08 µM (active)
CN1CCN(c2nc3c(c(=O)n(C)c(=O)n3C)n2C)CC1,-9.69% [at 11.4 µM],–
CN(C)c1ncc2ncc(=O)n(CCC#N)c2n1,–,inactive
Cc1ccc(-[n+]2cc(=O)o[nH]2)cc1,-19.9% [at 11.4 µM],–
CCOC(=O)CSC1=C(C#N)C(c2sccc2C)C(C(C)=O)=C(C)N1 (centres undefined),–,1.78 µM (active)
Clc1ccc(-c2cc3ccccc3[nH]2)cc1,–,3.16 µM (active)
NCCc1nc(-c2nc(C(=O)O)cs2)cs1,-18.8% [at 11.4 µM],–
COCCn1c(=O)c(-c2ccccc2)nc2cnc(OC)nc21,–,inactive
Cc1ccc2c(c1)N(CC(=O)NCc1cccs1)C(=O)C(C)O2 (centres undefined),–,2.51 µM (active)
CCc1sc(-c2c(C#N)c(N)nc3c2CCCCCC3)cc1[N+](=O)[O-],–,3.98 µM (active)
COCCn1c(=O)c(-c2ccc(OC)cc2)nc2cnc(N3CCNCC3)nc21,–,inactive
CCOC(=O)C1C(=O)C=C(c2ccc(C)cc2)CC1c1ccco1 (centres undefined),–,3.98 µM (active)
CON/C=C(\C=Nc1ccccc1)c1ncc(C(F)(F)F)cc1Cl,–,3.55 µM (active)
N[C@@H](CC1=CS(=O)(=O)c2ccc(Cl)cc21)C(=O)O,-36.6% [at 11.4 µM],–
Cn1ccc2cc3c(cc21)CCN3C(=O)Nc1cccnc1,–,inactive
Cc1cc2ccccn2c1C(=O)c1nc(N2CCOCC2)ncc1Cl,–,7.94 µM (active)
NCCCCN,–,inactive
O=C(N/N=C/c1cccc([N+](=O)[O-])c1)c1cc2c(ccc3ccccc32)o1,–,inactive
CN(C)Cc1ccccc1-c1nccc(Nc2ccc(F)cc2)n1,–,inactive

SMILES,"activity, negative = inhibition",AC50
CCOC(=O)c1cc2sc(C)cc2n1CC(=O)N1CCN(C(=O)c2ccco2)CC1,–,25.1 µM (active)
Cc1nn(-c2nc3ccccc3[nH]2)c(N)c1-c1ccc(Cl)cc1,–,4.47 µM (active)
CC(C)CO/N=C1/[C@H]2O[C@@H]2[C@@H](O)[C@H]2[C@H]1CCn1c(=O)n(C)c(=O)n12,-6.23% [at 11.4 µM],–
CCCNC(=O)NS(=O)(=O)c1ccc(Cl)cc1,-5.17% [at 25.6 µM],–
NC(=O)c1nn(-c2ccccc2)c(=O)cc1O,–,inactive
COc1ncc2nc(-c3ccc(F)cc3)c(=O)n(CCc3ccccc3)c2n1,–,inactive
CC(=O)NCCNc1ncncc1-c1ccccc1C,–,inactive
CCn1c(-c2ccccc2Cl)nn(CC(=O)Nc2cc(Cl)ccc2Cl)c1=S,–,1.78 µM (active)
CCN(Cc1ccccc1)Cc1cccc([N+](=O)[O-])c1,–,5.62 µM (active)
CSc1nc(C)c(CCOC(=O)c2cccc(C)c2)c(=O)[nH]1,–,3.16 µM (active)
O=C(N/N=C/c1ccc(OCc2ccccc2)cc1)c1cccs1,–,2.51 µM (active)
CCc1cc2c(nc1CC)CCN(CC/C(C)=N/O[C@@H](C)c1cn([C@H](CO)Cc3ccccc3)nn1)C2,-17.2% [at 11.4 µM] and -16.8% [at 11.4 µM],–
N#[N+]c1ccc(Nc2ccccc2)cc1,23.3% [at 11.4 µM],–
N[C@@H](CO)C(=O)NNCc1ccc(O)c(O)c1O,–,inactive
CN(C)Cc1cc(Cl)c(O)c(CN(C)C)c1,2.46% [at 11.4 µM],–
CNCCCC1c2ccccc2C=Cc2ccccc21,–,inactive
O=C(CNC(=O)c1cccs1)NCC(=O)OCc1ccc(Cl)cc1Cl,–,5.01 µM (active)
Cc1ccc(S(=O)(=O)NCC(=O)N(CC(=O)NCc2ccco2)Cc2cccs2)cc1,–,14.1 µM (active)
COc1ccc2[nH]cc(CCNc3ncncc3-c3cccnc3)c2c1,–,3.16 µM (active)
CC(C)NCC[C@@H](O)c1cc2ccccc2o1,31.3% [at 11.4 µM],–
Cc1ccc(C(=O)C(OC(=O)CNS(=O)(=O)c2ccccc2)c2ccccc2)cc1 (centres undefined),–,10 µM (active)
CCc1nnc2sc(-c3ccc(NC(=O)c4ccco4)cc3)nn12,–,28.2 µM (active)
C#CCCCO/N=C1/[C@H]2O[C@@H]2[C@@H](O)[C@H]2[C@H]1CCn1c(=O)n(C)c(=O)n12,-3.85% [at 11.4 µM],–

SMILES,"activity, negative = inhibition",AC50
COCC(=O)N1CCC2(CC1)CCN(c1ncccn1)CC2,–,inactive
CC(Oc1ccc(Cl)cc1Cl)C(=O)/C=C/N(C)C (centres undefined),–,2.82 µM (active)
Cc1ccc(CSC(N)=Nc2ccccc2)cc1C,–,2 µM (active)
N#CCSc1nc2ccc(N3CCCCC3)cc2c(=O)n1Cc1ccccc1,–,7.94 µM (active)
O=C(CSc1nc2ccccc2c(=O)n1CCCO)NCc1ccccc1,–,11.2 µM (active)
CC(=O)NCCNc1ncnc2ccc(-c3ccccc3C)cc12,–,20 µM (active)
COC(=O)C1=C(CSc2nncn2C)NC(=O)NC1c1ccc(F)cc1 (centres undefined),–,inactive
CN(C)C(=O)c1ccc(-c2cc(NCc3ccccc3)ncn2)cc1,–,inactive
CC(=O)N1CCN(S(=O)(=O)c2ccccc2)C1c1ccccc1 (centres undefined),–,11.2 µM (active)
Cc1noc(NS(=O)(=O)c2cccc3c(N(C)C)cccc23)c1C,–,inactive
COc1ccccc1CNC(=O)CCN1C(=O)COc2ccc(C)cc21,–,3.16 µM (active)
O=c1[nH][nH]c(C(F)(F)F)c1C=Nc1cccc(Cl)c1,–,inactive
N#Cc1cccc(-c2nc(NCc3cccs3)c3ccccc3n2)c1,–,inactive
Cc1cc(N2CCN(C)CC2)n2nc(-c3ccc(Cl)cc3)nc2n1,4.95% [at 11.4 µM],–
Cc1cc(C(C)(C)C)cc(CNC2CCCCC2)c1O,–,0.02 µM (active)
CCC1CC(CSc2ncn[nH]2)OC1=O (centres undefined),–,inactive
FC(F)(F)c1ccccc1-c1cc(NCc2cccnc2)ncn1,–,10 µM (active)
COc1ccc(C[C@@H]2C(=O)N[C@H](C)C(=O)N(C)[C@@H]3Cc4ccc(cc4)Oc4cc(ccc4O)C[C@H](C(=O)N[C@@H](C)C(=O)N[C@H](C)C(=O)N2C)N(C)C3=O)cc1,1.07% [at 11.4 µM],–
Cc1ccc(S(=O)(=O)N[C@H](C(=O)Oc2ccc3c(C(F)(F)F)cc(=O)oc3c2)c2ccccc2)cc1,–,20 µM (active)
CC(=O)OCC(=O)[C@@]1(OC(C)=O)[C@H](C)C[C@H]2[C@@H]3C[C@H](F)C4=CC(=O)C=C[C@@]4(C)[C@]3(F)[C@H](O)C[C@@]21C,–,inactive
Oc1c(Cl)cc(CN(Cc2cc(Cl)c(O)c(Cl)c2)C2CCCCC2)cc1Cl,-4.32% [at 11.4 µM],–
Cc1cccc(NC(NC(=O)c2cccnc2)C(Cl)(Cl)Cl)c1 (centres undefined),–,2.82 µM (active)
COc1ccc(S(=O)(=O)n2ccc(-c3cnc(-c4ccccc4)s3)n2)cc1,–,1.58 µM (active)

SMILES,"activity, negative = inhibition",AC50
C[N+](C)(N)Cc1csc(-c2ccc(Cl)cc2)n1,8.52% [at 11.4 µM],–
O=C(c1cccc(F)c1)N1CCC2(CCCN(Cc3cc(C(F)(F)F)cc(C(F)(F)F)c3)C2)CC1,–,inactive
O=[N+]([O-])c1ccc(C2=Nn3c(nnc3-c3ccc(Cl)cc3)SC2)o1,–,2.51 µM (active)
CC(C)SC(=N)N,–,inactive
Cc1cc2c(cc1C)NC1=C(N2)O[C@H](c2c[nH]c3ccc(COc4ccccc4)cc23)C1=O,–,0.501 µM (active)
CN(C)Cc1ccccc1-c1nc(N(C)Cc2ccco2)c2ccccc2n1,–,inactive
CN(C)S(=O)(=O)c1ccc(C(=O)Nc2ccc(CN3CCCC3)cc2)cc1,–,inactive
CC1CCc2c(C(=O)Nc3nccs3)csc2C1 (centres undefined),–,2.82 µM (active)
O=C(O)/C(=C\c1ccccc1)c1ccccc1,11.9% [at 11.4 µM],–
O=C(COC(=O)c1cccc(S(=O)(=O)N2CCOCC2)c1)Nc1nc(-c2ccccc2Cl)cs1,–,3.98 µM (active)
O=C(O)Cc1ccc(NC(=O)C2CCCCC2C(=O)O)cc1 (centres undefined),–,inactive
O=C1c2cccc3cccc(c23)C(=O)N1CC1CCN(CC(O)COc2ccc3ccccc3c2)CC1 (centres undefined),–,7.08 µM (active)
Cn1c(=O)c(-c2ccc(F)cc2)nc2cnc(N3CCOCC3)nc21,–,inactive
CCS(=O)(=O)N1CCC[C@H]2CN3CCc4cc(OC)ccc4[C@@H]3C[C@@H]21,–,inactive
Cc1cc2cc3c(C)cc(=O)oc3c(C)c2o1,–,inactive
O=C(Cc1ccccc1)N/N=C/c1cc(Br)c(Br)o1,–,8.91 µM (active)
N=C(c1ccc2ccccc2c1)c1ccccc1Cc1ccccc1,–,3.98 µM (active)
NCC[C@H]1CCC[C@H](CCN)N1,–,inactive
COc1ccc(C(=O)c2ccc(OC)c(OC)c2)cc1OC,–,2.82 µM (active)
COc1ccc2cc3cc(C(=O)Nc4ccc5c(c4)OCO5)oc3nc2c1,–,7.08 µM (active)
